Source: PubChem (National Center for Advancing Translational Sciences (NCATS))
Cruzain inh noDet – qHTS Assay for Promiscuous and Specific Inhibitors of Cruzain (without detergent) | Cruzipain (Trypanosoma cruzi), P25779 | purified cruzain, Z-FR-AMC fluorescence, no detergent | Potency, µM, for the others: max response, negative = inhibition, usual class: inhibitors | 200,000 compounds, 2.3% hits;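 note: plate controls were enzyme without inhibitor for no effect and buffer without enzyme for full effect; nearly all actives have a fitted effect of over 40% in size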
Target sequence (P25779 123-467 limits assumed): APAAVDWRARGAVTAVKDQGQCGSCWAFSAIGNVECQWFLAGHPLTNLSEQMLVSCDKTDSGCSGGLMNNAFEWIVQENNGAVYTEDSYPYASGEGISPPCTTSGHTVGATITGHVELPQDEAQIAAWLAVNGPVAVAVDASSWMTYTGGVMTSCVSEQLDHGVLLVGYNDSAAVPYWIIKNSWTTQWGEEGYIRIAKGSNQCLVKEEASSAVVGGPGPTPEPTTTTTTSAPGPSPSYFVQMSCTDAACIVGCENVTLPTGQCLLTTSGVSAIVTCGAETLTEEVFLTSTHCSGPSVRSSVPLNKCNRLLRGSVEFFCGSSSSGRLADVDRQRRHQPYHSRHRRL
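Detergent-free condition (0.00005% Triton X-100) in acetate buffer pH 5.5 with DTT. 1.5 nM enzyme and compound were pre-mixed 15 min, then 2 uM Z-FR-AMC substrate added; reaction progress from fluorescence change between first and third reads (60 s).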
Cruzain inh Det – qHTS Assay for Promiscuous and Specific Inhibitors of Cruzain (with detergent) | Cruzipain (Trypanosoma cruzi), P25779 | purified cruzain, Z-FR-AMC fluorescence, 0.01% Triton | Potency, µM, inactives show max response, negative = inhibition, actives largely listed as inhibitors | 200,000 compounds, 0.43% hits;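 note: plate controls were neutral wells for no effect and buffer without enzyme for full effect; nearly all actives have a fitted effect of over 40% in size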
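Z-FR-AMC hydrolysis (2 uM substrate) by cruzain (1.5 nM) monitored kinetically at ex 360/em 450 nm after 15 min room-temperature compound exposure; 0.01% Triton X-100, pH 5.5, 5 mM DTT.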
Numbers without * were called inactive; ? = inconclusive. A selection: hits, their analogues and other compounds. The true share with any hit is near 2.4%. Calls come from the whole dose curve; as a rule, active = well fitted curve in the direction sought with a large enough effect; inconclusive = small, poorly fitted or top-dose-only effect, or another doubt; inactive = no such curve, though single readings can be large; an effect the other way counts as inactive or inconclusive. Potency is the fitted concentration of half-maximal effect.

SMILES | Cruzain inh noDet | Cruzain inh Det
COc1cccc(C(=O)c2sc(Nc3ccc(F)c(Cl)c3)nc2N)c1 | -28% | -1%
CCn1cc(C(=O)NCc2ccccc2)c(=O)c2cc(S(=O)(=O)N3CCCCCC3)ccc21 | -6% | -5%
C=CCn1c(C)cc(C(=O)COC(=O)C2CC(=O)N(Cc3ccccc3)C2)c1C (configuration not stated) | 22% | 3%
CC(=O)c1ccc(NS(=O)(=O)c2ccc3[nH]c4c(c3c2)CCCCCC4)cc1 | ? | -12%
Nc1c(C(=O)NCc2ccc(Cl)cc2)sc2nc(-c3ccc(F)cc3)ccc12 | 10µM* | 13µM*
Cc1cccc(-c2nc(SCCCOc3cc(C)c(Cl)c(C)c3)n3[nH]c(=O)cc3n2)c1 | -1% | -1%
COc1cccc(-c2cc(C(=O)Nc3ccc(Br)c(C)c3)[nH]n2)c1 | 13µM* | -1%
CCN(C(=O)CCS(=O)(=O)c1cc2c(cc1C)NC(=O)CO2)c1cccc(C)c1 | -2% | -6%
CCNC(=O)c1ccc(NS(=O)(=O)c2ccccc2)cc1 | -6% | 4%
COC(=O)c1ccc2c(=O)n(CCCCCC(=O)NCc3ccc(OC)cc3)c(=O)[nH]c2c1 | -6% | 2%
Cc1ccc2[nH]c3c(c2c1)CC/C(=C/c1ccccc1)C3=O | 13µM* | 4%
CCc1cccc(N2C(=O)CS(=O)(=O)C23C(=O)N(Cc2ccc(F)cc2)c2ccc(C)cc23)c1 (configuration not stated) | ? | -1%
O=C1C(c2ccc(F)cc2)N(CCc2ccccc2)C(=O)CN1C1CCCCC1 (configuration not stated) | 7% | 0%
COc1cc(OC)c(NC(=O)Nc2sc3nc4n(c(=O)c3c2C)CCC(C)CC4)cc1Cl (configuration not stated) | -16% | -2%
Cc1ccc(-c2nc3ccccc3s2)cc1NC(=S)NC(=O)/C=C/c1ccco1 | 16µM* | 0%
CC1CCN(Cc2c(O)ccc3c(=O)c(Oc4ccccc4Cl)c(C(F)(F)F)oc23)CC1 | -1% | -3%
O=C(CNC(=O)c1ccccc1)OCc1nc2ccccc2s1 | 13µM* | 25µM*
COc1ccccc1N1CCN(C(=O)c2ccc3nc(-c4ccco4)c(-c4ccco4)nc3c2)CC1 | ? | 13µM*
O=C(NCCN1C(=O)S/C(=C\c2ccc(Cl)c(Cl)c2)C1=O)c1ccc2c(c1)C(=O)N(Cc1ccncc1)C2=O | 13µM* | -8%
C=C(C)Cn1c(CCNC(=O)CCC)nc2ccccc21 | 16µM* | -2%
Cc1cc(C)cc(OCC(=O)Nc2ccc(Cl)c(-c3nc4ncccc4o3)c2)c1 | -30% | -4%
COc1ccc(Cl)cc1NC(=O)Cn1cccc1 | 2% | 0%
Cc1sc2ncnc(SCC(=O)c3cccs3)c2c1C | ? | 2%
Nc1ccc(C(=O)Nc2nc3ccccc3s2)cc1 | 5% | -9%
Cc1cc(O)ccc1Nc1nc2ccccc2nc1Nc1ccc(O)cc1C | 10µM* | -18%
SMILES | Cruzain inh noDet | Cruzain inh Det
COc1cc(/C=C2/SC(=S)N(CC(=O)Nc3nc4ccccc4s3)C2=O)cc(OC)c1OC | 13µM* | -4%
NC(N)=NS(=O)(=O)c1ccc(NC(=S)NC(=O)c2sc3ccccc3c2Cl)cc1 | 10µM* | -3%
COC(=O)c1c(NC(=O)c2ccc(N(C)S(=O)(=O)c3ccc(C)cc3)cc2)sc2c1CCCC2 | 4µM* | -4%
Cc1cccc(Cc2cnc(NC(=O)CN3C(=O)/C(=C/c4ccccc4)SC3=S)s2)c1 | ? | -5%
O=C(Nc1ccc(OC(F)F)c(Cl)c1)Nc1ccc2c(c1)OCO2 | ? | 6%
COc1ccc(Cl)cc1NC(=O)C1CCN(S(=O)(=O)c2ccc(F)cc2)CC1 | 8% | -6%
CCNc1nc(SC(C(C)=O)C(C)=O)nc(N(C)C)n1 | -2% | 5%
O=C(C1CC1)N1CCc2cc(Br)cc(S(=O)(=O)N3CCN(c4cccc(C(F)(F)F)c4)CC3)c21 | 7% | -1%
O=C(OC[C@@H](O)CO)c1ccccc1Nc1ccnc2cc(Cl)ccc12 | -13% | -7%
CC(=O)NC(=S)Nc1ccc(-c2nc3ccc(C)cc3s2)cc1 | 6.3µM* | -1%
Cc1ccc(S(=O)(=O)Nc2ccccc2C(=O)c2ccc(C)c(C)c2)cc1 | -3% | 3%
Cn1cc(S(=O)(=O)CC(=O)Nc2ccc3c(c2)OCCO3)c2ccccc21 | 1% | 8%
